PubChem BioAssay (NCI)
This is part of a sample that, as a whole, favours compounds with a hit. Of some 83,000 tested, about 20% had one in any assay.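 48-hour exposure, single concentration, 96-well plates; percent growth endpoint where 0 means no net growth. Active: below 10.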 A number with no mark means an inactive call. Active and inactive are the calls of the source.

Each molecule was assayed on NCI-H322M lung (assay: NCI-60 one-dose screen, 48 h (100 = growth as untreated, 0 = no growth, -100 = all killed)). Conditions: 10 µM unless noted.

Row | Structure (SMILES) | growth
1 | N#CC1=C(N)Oc2c(c(N)nn2-c2ccccc2)C1c1ccc(Cl)cc1Cl (configuration not stated) | 104%
2 | C=C(C)[C@@H]1CC[C@]2(C=O)CC[C@]3(C)[C@H](CC[C@@H]4[C@@]5(C)C/C(=C/c6cccnc6)C(=O)C(C)(C)[C@@H]5CC[C@]43C)[C@@H]12 | 100%
3 | C=C(C)[C@@H]1CC[C@]2(C(=O)N3CCN(CC)CC3)CC[C@]3(C)[C@H](CC[C@@H]4[C@@](C)(CCC(=O)N5CCN(CC)CC5)[C@H](C(=C)C)CC[C@]43C)[C@@H]12 | 89%
4 | CCN1CCN(C(=O)[C@]23CCC(C)(C)C[C@H]2C2=CC[C@@H]4[C@@]5(C)CC/C(=N/O)C(C)(C)[C@@H]5CC[C@@]4(C)[C@]2(C)CC3)CC1 | 86.1%
5 | N#CC1=C(N)Oc2c(sc3c(F)cccc23)C1c1ccc(Cl)cc1 (configuration not stated) | 55.1%
6 | O=C1c2cccc3cccc(c23)C(=O)N1CC#Cc1ccc2c3c(cccc13)C(=O)N(CCN1CCNCC1)C2=O | 98.6%
7 | C=C(C)[C@@H]1CC[C@]2(/C=N/Nc3ccncc3)CC[C@]3(C)[C@H](CC[C@@H]4[C@@]5(C)CCCNC(C)(C)[C@@H]5CC[C@]43C)[C@@H]12 | 102%
8 | Cc1ccnc2c(OCc3ccccc3)cccc12 | 76.4%
9 | C=CC(=O)N[C@H](Cc1ccc(-c2cc(Cl)cc(Cl)c2)cc1)[C@H](O)[C@@H](O)C(=O)O | 100%
10 | C=COCCCCCCCCCCCCCCCCCC | 137%
11 | COc1cc2ncnc(Nc3ccc(Oc4ccnc(C)c4)c(C)c3)c2cc1NC(=O)CC1CCSS1 (configuration not stated) | -49.6% (active)
12 | CN1CCN(c2nc(-c3csc(-c4cccs4)n3)cc3ccccc23)CC1 | 81%
13 | O=C(O[C@@H]1Cc2c(O)cc(O)cc2O[C@@H]1c1cc(O)c(O)c(O)c1)c1cc(O)c2c(c1)OCO2 | 107%
14 | C/C(Cc1ccc(Cl)cc1)=C(/c1ccc(Cl)cc1)c1ccc(OCCN2CCCC2)cc1 | 93.4%
15 | Cc1cc(N(CCCNc2ccnc3cc(Cl)ccc23)Cc2ccco2)nc(N2CCOCC2)n1 | 72.6%
16 | Cc1ccccc1-c1nc(C(Cl)Cl)nc2cc(-c3ccccc3)nn12 | 86.3%

Row | Structure (SMILES) | growth
17 | O=C1/C(=C\C(Cl)=C/c2ccc([N+](=O)[O-])cc2)SC(=S)N1CCc1ccc(O)cc1 | 2.21% (active)
18 | Brc1ccc2c(c1)c(-c1nc(-c3c[nH]c4ncccc34)cs1)cn2CCCN1CCCCC1 | 39.1%
19 | Cn1c(/C(C#N)=C/c2ccc3ccccc3c2)cc2ccccc21 | 48.9%
20 | CN(CSc1ccc(Cl)cc1)c1ccc(CSc2ccc(Cl)cc2)cc1 | 86.4%
21 | CCNCCCn1c2c(c3ccc([N+](=O)[O-])cc3c1=O)C(=O)c1cc(OC)cnc1-2 | 2.15% (active)
22 | CC1(C)NC2=C(C(Nc3cccnc3)N1)C(c1ccc([N+](=O)[O-])cc1)C(C(=O)c1ccc(N=[N+]=[N-])cc1)O2 (configuration not stated) | 100%
23 | COc1ccc(C2C(C#N)=C(N)Oc3c2sc2c(F)cccc32)cc1 (configuration not stated) | 50%
24 | COc1cc(-c2cc3ncccc3c3[nH]c(=O)c4cccnc4c23)cc(OC)c1OC | 52.6%
25 | CCCCC/C(=C\c1ccccc1)C1OC(C)C(C)O1 (configuration not stated) | 112%
26 | COc1ccc2c(c1)c(-c1nc(-c3c[nH]c4ncccc34)cs1)cn2CCNC(=O)OC(C)(C)C | 82.6%
27 | COc1cc(/C=C/c2cc(/C=C/c3ccc(O)c(OC)c3)n(-c3ccccc3)c(=O)n2)ccc1O | 86.8%
28 | CCN1CCN(C(=O)[C@]23CC[C@@H](C)[C@H](C)[C@H]2C2=CC[C@@H]4[C@@]5(C)C/C(=C/c6cccc(OC)c6OC)C(=O)C(C)(C)[C@@H]5CC[C@@]4(C)[C@]2(C)CC3)CC1 | 83.7%
29 | COc1cc2c(cc1-c1c(C)noc1C)ncc1nc(C3CCCCC3)n([C@@H](C)COC(F)F)c12 | 41.9%
30 | CC(=O)OC[C@]12CC[C@@H](/C(C)=N/O)[C@@H]1[C@H]1CC[C@@H]3[C@@]4(C)CCCNC(C)(C)[C@@H]4CC[C@@]3(C)[C@]1(C)CC2 | 90.7%
31 | Brc1cnc2[nH]cc(-c3nnc(-c4ccccc4)o3)c2c1 | 77.5%
32 | COc1ccc2[nH]c(-c3ccc(Cl)cc3)cc(=O)c2c1 | 92%
